The list is not random: actives were taken first. Their share in the collection is about 19%.
HT1080 IDH1KD tx = kills HT-1080 cells with IDH1 knockdown | HT-1080 IDH1 knockdown viability, ATP luminescence, 48 h | Potency, µM (titrated, usually from 46.1 µM), usual class: cytotoxic | hit rate 2% among 360,000 | AID 686971
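IDH1KD HT-1080 cells, 750/well, RPMI + 5% FBS; compound pinned after 2 h settling; 48 h, 37 °C; CellTiter-Glo luminescence; % activity normalised to DMSO and no-cell wells; curves fitted, classed by r2 and efficacy.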
TDP1 cell CPT = DT40-hTDP1 cell growth loss with CPT | AID 686979 | hit rate 12% among 420,000 | chicken DT40 Tdp1-/-;hTDP1 cells + 20 nM CPT, ATP luminescence, 48 h | Potency, µM (doses to about 46.2 µM), actives largely listed as inhibitors; further: nearly all actives have a fitted effect of over 55% in size
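Chicken DT40 Tdp1-/- cells stably complemented with human TDP1 were seeded at 400 cells/well in medium containing 20 nM camptothecin, exposed to pin-transferred compounds, and grown at 37 °C for at least 48 hr. Viability was read as ATP luminescence.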
ELG1 repair inh = blocks ELG1-dependent DNA repair in HEK293T cells; AID 504467; Potency, µM (titrated, usually from 46.1 µM), usual class: inhibitors; HEK293T ELG1-luciferase reporter, luminescence, 16 h; DNA damage induced by 5-fluorouridine; hit rate 2.3% among 330,000; further: nearly all actives have a fitted effect of over 55% in size
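DMSO vehicle served as the neutral condition. Each well held 2,000 cells given 5-fluorouridine plus compound; after 16 hr at 37 °C/5% CO2, ONE-Glo was added and luciferase measured 30 min later.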
HT1080-NT tox = kills 2HG-producing HT-1080-NT fibrosarcoma cells; HT-1080-NT fibrosarcoma viability, CellTiter-Glo ATP luminescence, 48 h; Potency, µM (titrated, usually from 46.1 µM), hits mostly cytotoxic; hit rate 1.6% among 360,000; AID 686970;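 further: NT is the 2HG producing partner of a matched IDH1 knockdown line; nearly all actives have a fitted effect of over 55% in size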
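Compounds were tested in concentration-response format on HT-1080-NT cells for 48 hours at 37 degrees C. Cell viability came from CellTiter-Glo luminescence; curves were classified by r2, response magnitude and activity.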
IL1B secr inh = inhibitors of inflammasome signaling (IL-1 beta secretion) | hit rate 4.7% among 360,000 | THP-1 LPS/ATP IL-1B secretion, AlphaLISA, 16 h; active compounds read low | activity change, % at 57.5 µM; in the data active means activity change below about -50%; inconclusive means mostly about -30% to -49%
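THP-1 cells pretreated 1 hr with compounds (up to 57.5 uM final), then stimulated with LPS (250 ng/mL final) plus ATP (1.25 mM final); secreted IL-1B measured by AlphaLISA after 16 hr, decreased signal indicating inhibition.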
DT40 TDP1 no CPT = qHTS for Inhibitors of human tyrosyl-DNA phosphodiesterase 1 (TDP1): qHTS in cells in absence of CPT; DT40 Tdp1-/- hTDP1 cells, no CPT, ATP luminescence, 48 h; Potency, µM (top dose mostly 46.2 µM), usual class: inhibitors; hit rate 15% among 420,000; further: nearly all actives have a fitted effect of over 55% in size
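Chicken DT40 Tdp1-/- cells stably complemented with human TDP1 were seeded at 400 cells/well with DMSO in place of 20 nM camptothecin. After compound pinning, cells grew at least 48 hr at 37 °C; viability read by CellTiter-Glo luminescence.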
A number is an active result; - = inactive; ? = inconclusive; . = not tested or not shown; [ ] = dose if it differs, or a comment. Unless noted, the call rests on the fitted dose curve; in most records, active means well fitted curve in the direction sought with a large enough effect; inconclusive means small, poorly fitted or top-dose-only effect, or another doubt; inactive means no such curve, though single readings can be large; an effect the other way counts as inactive or inconclusive.

SMILES	HT1080 IDH1KD tx	TDP1 cell CPT	ELG1 repair inh	HT1080-NT tox	IL1B secr inh	DT40 TDP1 no CPT
COc1cc2nc(CC(O)c3nc4cc(OC)c(OC)cc4[nH]3)[nH]c2cc1OC (stereo not drawn)	.	7.1µM	.	.	.	6.3µM
CC(=O)Nc1ccc(S(=O)(=O)N2CCc3cc4c(cc3C2)OCCCO4)cc1	-	21µM	?	-	-	?
COc1c2c(cc3c1C(NC(N)=O)[N+](C)(C)CC3)OCO2 (stereo not drawn)	.	-[9.04 µM]	.	.	.	-[9.04 µM]
CCc1ccc2[nH]c(=O)c(CN(CCN3CCCC3)C(=O)NC3CCCCC3)cc2c1	?	16µM	-	?	-56	23µM
O=C(Cn1cccn1)N1CCOc2c(cc(-c3ncc(C(F)(F)F)cc3Cl)cc2OCC2CCCO2)C1 (stereo not drawn)	.	-	.	.	.	-
COc1cc(C(=O)N=c2sc3c(C)ccc(OC)c3n2C)cc(OC)c1OC	-	15µM	-	-	-	5.2µM
CN1/C(=C\C(=O)CSc2nnc(NCc3ccccc3)s2)C(C)(C)c2ccccc21	-	14.6µM	18.4µM	-	-	?
COc1ccc(-c2cc3nc(C4CCN(C(=O)OC(C)(C)C)CC4)c(C(=O)O)cn3n2)cc1	-	?	?	-[9.24 µM]	-	?
O=c1oc2cc(Oc3ccc(C(F)(F)F)cc3[N+](=O)[O-])ccc2c2c1CCC2	-	-	-	-	-	-
COc1ccc(CCN2C(=O)C(Oc3ccccc3C)C2c2ccc3c(c2)OCO3)cc1 (stereo not drawn)	-	15µM	16µM	-	?	16µM
COc1ccc(C(=O)C2CCCN(C(=O)c3noc4c3CCCC4)C2)c(C)c1 (stereo not drawn)	-	?	26µM	-	-	21µM
CCOc1ccc(NC(=O)c2ccc(NS(=O)(=O)c3cccs3)cc2)cc1	-	-	-	-	-	?
CCN(CC)S(=O)(=O)c1cc(C(=O)Nc2ccccc2[N+](=O)[O-])ccc1Cl	?	?	?	-	-89	16µM
COc1ccc(S(=O)(=O)N(CC(=O)Nc2cc(Cl)ccc2C)Cc2ccccc2)cc1OC	.	15µM	.	.	.	?
Cc1c(-c2ccccc2)nc2c(Cl)cccc2c1C(=O)OCC(=O)c1ccc(F)cc1	.	?	.	.	.	5.8µM
Nc1c(-c2nc(-c3ccccc3Cl)no2)nnn1-c1ccccc1F	.	-	.	.	.	-
COc1ccccc1CNC(=O)CSc1cc(=O)n(C)c2ccccc12	-	?	-	-	-	?
COc1ccc(C(NC(=O)C2CCN(CCOc3ccc(Cl)cc3Cl)CC2)c2ccccc2C)cn1 (stereo not drawn)	-	?	.	-	-	?
C=C[C@]1(C)C[C@@H](OC(=O)CSCCN(CC)CC)[C@]2(C)C(C)CC[C@]3(CCC(=O)[C@H]32)[C@@H](C)[C@@H]1O (stereo partly drawn)	-	8.2µM	-	-	-	8.2µM
CC(=O)Nc1nonc1-c1nnc(SCC(=O)Nc2cc(Cl)ccc2C)n1C	.	-	.	.	.	-
O=C(O)/C(=N/NC(=O)c1ccc(Cl)cc1)c1ccccc1	-	-	-	-	-	-
Cc1ccc(C2=C(O)C(=O)C(c3ccc(C)cc3)=C(O)C2=O)cc1	-	?	.	-	-	12µM
COc1cccc(NC(=O)c2oc3ccccc3c2NC(=O)C(C)(C)C)c1	?	?	?	-	-	?
Cc1ccc(NC(=S)N(CCCN(C)C)Cc2cc3cc4c(cc3[nH]c2=O)OCO4)cc1	-	-	-	-	-	-
CCOc1ccccc1CNC(=O)c1cc2n(n1)CCCN(Cc1ccc(C)cc1)C2=O	.	16µM	.	.	.	15µM
SMILES	HT1080 IDH1KD tx	TDP1 cell CPT	ELG1 repair inh	HT1080-NT tox	IL1B secr inh	DT40 TDP1 no CPT
Cc1ccccc1NC(=O)Cc1nc(-c2c[nH]c(C(=O)N3CCCC3)c2)cs1	-	18µM	16µM	-	-	?
COc1c(C)cc(Br)cc1C(=O)Nc1ccc(Cc2ccncc2)cc1	?	?	?	?	-79	?
COc1ccc(N(C(=O)CNC(=O)c2cccs2)C(C(=O)NC2CCCC2)c2ccncc2)cc1 (stereo not drawn)	-	-	-	-	-	-
C=CCn1c(O)c(C2=c3ccccc3=NC2=O)sc1=Nc1ccc(O)cc1	?	23.1µM	-	-	-50.5	?
COc1ccc(N2C(=O)CSC23C(=O)N(CC(=O)Nc2ccccc2F)c2ccccc23)cc1 (stereo not drawn)	.	-	.	.	.	-
CC(/C=C/c1ccco1)=N/NC(=O)OC(C)(C)C	-	?	?	-	-	15µM
CC(Nc1nc(N2CCN(S(C)(=O)=O)CC2)nc2ccccc12)c1ccccc1 (stereo not drawn)	-	?	?	-	-	?
COc1ccc(CNC(=O)c2cc(=O)c3cc(C)cc(C)c3o2)cc1	-	-	-	-	-	-
O=C(/C=C/c1ccc([N+](=O)[O-])cc1)Nc1cccc(S(=O)(=O)NC2=NCCCCC2)c1	-	15µM	15µM	-	?	15µM
O=C(c1ccco1)N1CCC(c2nc(-c3ccccc3Cl)no2)CC1	-	?	-	-	-	-
Cc1ccccc1CC(=O)N1CCCC(CCC(=O)N2CCN(c3ccccn3)CC2)C1 (stereo not drawn)	-	?	?	-	-	-
CC(C)(C)S(=O)(=O)/C(C#N)=C/c1cccn1S(=O)(=O)c1ccccc1	-	-	.	-	-	23.1µM
COc1ccc(Cl)cc1NC(=O)c1c(NCc2ccc(C)o2)sc2c1CCCC2	.	?	.	.	.	21µM
NC(=O)c1ccsc1NC(=O)CCc1ccccc1	-	?	?	-	-	?
COCCn1c(SCC(=O)c2ccc(F)cc2)nc2cc(C(=O)NC3CCCC3)ccc2c1=O	.	-	.	.	.	-
COc1ccc(OC)c(C2=NS(=O)(=O)N(C)C(C(=O)Nc3ccc(F)cc3F)=C2)c1	-	16µM	-	-	-	7.3µM
CC1(c2ccc(OC(F)F)cc2)NC(=O)N(CC(=O)N2CCN(C(=O)c3ccco3)CC2)C1=O (stereo not drawn)	-	-	-	-	-	-
C=CCc1cc(C=Nc2ccc(N3CCOCC3)cc2)cc(OCC)c1O	-	-	.	-	-	16µM
COc1ccc([C@H]2CC(=O)C=C(c3cc(OC)ccc3OC)C2)cc1	?	13µM	?	?	-	14.6µM
CCC(C(=O)N1CCOCC1)n1nc(C)n2c(cc3cc(C)ccc32)c1=O (stereo not drawn)	-	-	-	-	-	-
Cc1cc(Br)ccc1OCCNCc1ccccc1	?	?	-	?	?	?
